Each structure is given as a SMILES string. Active and inactive are the calls of the source. How the source made its calls: active means hit-call score of the fitted dose curve at least 0.9, where 1 is the maximum; inactive means score below 0.9.

Test system in one experiment: not listed separately
Put plainly: CCTE_Deisenroth_DEVTOX-GLR_Pluri_CellCount: Viability Assessment in CCTE's DevTox GLR-Pluri Assay Evaluation of Total Cell Counts, Deisenroth Lab (AID 2284430). The procedure, abridged:
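RUES2-GLR human pluripotent cells, seeded 24 h, then differentiated 48 h with two chemical exposures 24 h apart; 10-point series 1 nM - 200 uM. Fixed, nuclear-stained, imaged (5 fields/well); nuclei count as % change vs 0.2% DMSO.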
The term AC50 denotes the concentration giving half of the maximal activity seen. In the case of `CC(C)(c1ccc(O)cc1)c1ccc(O)cc1`, the AC50 is 19700 nM (active).

In the case of `OB(O)O`, the outcome was inactive. The same measure, in the same setting: the same measure for `CCCCC(CC)COC(=O)c1ccccc1C(=O)O` (stereo unspecified): “inactive”.

For the next experiment, the system named is TTR (gene 7276). Put plainly: CCTE_GLTED_hTTR_0.125uM: CCTE's human Transthyretin (hTTR) Inhibition Assay, with 0.125uM TTR, Great Lakes Toxicology and Ecology Division (GLTED) Lab (AID 2284431).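 Further: hits lower the fluorescence signal relative to DMSO baseline.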 The method in brief:
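Fluorescence (380 ex, 475 em) reported the ANSA probe remaining bound to 0.125uM human transthyretin. Chemicals were incubated with the protein for 2 hours; activity was scored as loss of signal against DMSO negative control.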
For the compound `CC(C)(c1ccc(O)cc1)c1ccc(O)cc1`, the AC50 is 7820 nM (active). On the same count and under the same terms, the same measure for `CC(C)CCCCCCc1ccc(O)cc1`: 1870 nM (active). Still for that read-out and setting: for `O=C(Nc1ccc([N+](=O)[O-])cc1Cl)c1cc(Cl)ccc1O` the value was 633 nM (active).

Consider `N#CSCSc1nc2ccccc2s1`, for which the AC50 is 10100 nM (active). The same measure, in the same setting: for `CCCCC(CC)COC(=O)c1ccccc1C(=O)O` (stereo unspecified) the value was 1440 nM (active); for `CCCN(CCC)c1c([N+](=O)[O-])cc(C(F)(F)F)c(N)c1[N+](=O)[O-]`, 348 nM (active); for `COC(=O)c1ccc(I)cc1S(=O)(=O)NC(=O)Nc1nc(C)nc(OC)n1`, 1800 nM (active). On the same count and under the same terms, for `O=C(O)C1(C(=O)Nc2ccc(Cl)cc2Cl)CC1` the value was 8060 nM (active).

Values taken from PubChem BioAssay (EPA / NIEHS).
